Many of the other results were omitted from the sample, so hits are more common in it than they were.
Dicer inh – inhibitors of human Dicer processing of pre-microRNA. 47,000 compounds, 6% hits. z-score at 25 µM. cat-ELCCA pre-miR-21 Dicer processing, chemiluminescence; hits give high values; in the data active = z-score above about 3, passing the limit was not always enough;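 also: higher signal means more uncleaved substrate so more Dicer inhibition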
A number is an active result; – = inactive.

SMILES	Dicer inh
c1ccc(C2Oc3ccccc3C3CC(c4cccnc4)=NN32)cc1 (stereo not given)	–
O=S(=O)(Nc1nc(SCc2ccc(Cl)cc2)n[nH]1)c1cccs1	–
O=C(NNC(=O)c1sccc1OCc1ncc(C(F)(F)F)cc1Cl)Nc1ccccc1	–
COc1ccc(S(=O)(=O)NCCNC(=O)N2CCOCC2)cc1	–
Cc1sc(-c2ccc(Cl)cc2)nc1CC(=O)O	–
CC1=C(C(=O)OCC2CCCO2)C(c2ccc(OCc3ccccc3)cc2)C2=C(CCCC2=O)N1 (stereo not given)	–
CC1CC(=O)N(c2ccc(F)cc2F)C(=O)C1	–
O=C(c1ccncc1)N(c1ccc2oc(=O)sc2c1)S(=O)(=O)c1cccc2cccnc12	3.7
Cc1cc(C)nc(SCC(=O)N2CCc3ccccc3C2)n1	–
CCC1C(=O)C(C)(C)C(=O)OC1c1ccc(Cl)cc1 (stereo not given)	–
COc1ccccc1OCCSc1nc2ccccc2[nH]1	–
O=C(CSc1nn2cnnc2s1)N(C1CCCCC1)C1CCCCC1	–
O=C(Cn1c(=O)sc2ccccc21)Nc1nc(-c2ccc(Br)cc2)cs1	–
O=c1c2oc3nc(-c4ccccc4)cc(-c4ccco4)c3c2ncn1/N=C/c1ccc(F)cc1	–
O=S(=O)(Nc1ccccc1N1CCOCC1)c1ccc(-c2ccccn2)s1	4.8
O=C(CSc1nccc(-c2cccs2)n1)N1CCc2c([nH]c3ccccc23)C1C(F)(F)F (stereo not given)	3.3
Cc1cccc(C)c1NC(=O)c1cnc(NC2CCCCC2)cc1C(F)(F)F	–
COc1ccc(/C=C/C(=O)N2CCN(c3ccccc3OC)CC2)cc1OC1CCCC1	–
COC(=O)c1cc(-c2ccc(OC)cc2OC)no1	–
CS/C(N)=N/N=C(\C)c1ccc(Cl)c(Cl)c1	–
Cc1ccc(N=C/C=C(/Nc2ccc(C)cc2)c2ccc(Cl)cc2)cc1	–
CCOc1ccc(C2C(C(=O)OC)=C(C)NC3=C2C(=O)CC(c2ccc(OC)cc2)C3)cc1 (stereo not given)	–
O=C(O)c1ccc(N2C(=O)CCC2=O)cc1	4.8
O=S(=O)(N/N=C/c1ccccc1Cl)c1ccc(-c2ccccn2)s1	–
C=CCn1c(NCc2cc(Cl)ccc2O)nc2ccccc21	3.9
SMILES	Dicer inh
CCN1C(=O)C2(/C(=C(/O)c3ccc(OC)cc3)C(=O)C(=O)N2CCCN(C)C)c2ccccc21 (stereo not given)	3.3
CCOC(=O)[C@@H](N)Cc1ccc(O)c(O)c1	–
C=C(NCc1ccncc1)c1ccc(Cl)cc1	–
CCOC(=O)Nc1nc2ccc(OC)cc2s1	–
COc1cccc2c1OC(C(C)C)N1N=C(c3ccccc3O)CC21 (stereo not given)	–
O=C(Nc1cc(C(F)(F)F)ccc1N1CCOCC1)c1cccnc1Oc1ccccc1	–
CCOc1ccc(Nc2ncnc3sc4c(c23)CCCC4)cc1	–
CCSC1=N/C(=C\c2cc3c(cc2Br)OCO3)C(=O)S1	–
CCC(C)OC(=O)C(C)Oc1ccc2c(=O)c(-c3ccccc3)coc2c1 (stereo not given)	–
COc1cc(CNc2nc3c(C)cc(C)cc3s2)ccc1O	3.1
O=[N+]([O-])c1cc(C2SCCS2)ccc1Sc1ccc(C(F)(F)F)cn1	–
CCCC1C2C(=O)N(c3ccccc3)C(=O)C2ON1c1ccc(Cl)c(Cl)c1 (stereo not given)	7.2
O=C(Nc1ccccc1F)c1ccc([N+](=O)[O-])o1	–
Cc1ccc(C)c(S(=O)(=O)N(C(=O)c2ccncc2)c2ccc3oc(=O)sc3c2)c1	–
CCCOCC1CC2(CC(C)(c3csc(Nc4ccc(C)cc4)n3)OC2=O)C(=O)O1 (stereo not given)	–
CCC1CC(C)(c2csc(Nc3ccc(C)cc3)n2)OC1=O (stereo not given)	–
C/C(=N\N=C(/N)SCc1c(Cl)cccc1Cl)c1ccc(Cl)c(Cl)c1	–
Cc1cc(NC(=O)CSCC(=O)O)no1	–
CCCOC(=O)C1=C(C)NC2=C(C(=O)CC(c3ccccc3)C2)C1c1ccc(C)cc1 (stereo not given)	–
O=C(Nc1ccc(F)cc1)c1cc2ccccc2o1	–
O=[N+]([O-])c1ccc2c(c1)C(=NO)c1cc([N+](=O)[O-])ccc1-2	–
Cc1nnc(N2C(=O)C(O)=C(C(=O)c3cccs3)C2c2ccccc2)s1 (stereo not given)	–
O=C(NC(=O)c1ccc(F)c(Cl)c1)Nc1ccc(F)cc1F	–
CC1C/C(=N\Nc2ccc(Br)cc2)c2cc(Cl)ccc2S1 (stereo not given)	3.2
CCn1cc2c(c1-c1ccc(C)cc1)c(=O)n(C)c(=O)n2C	–
SMILES	Dicer inh
NC(=O)c1sc(-c2ccccc2)cc1NS(=O)(=O)c1ccc(F)cc1	–
COc1ccc(COC(=O)C2=C(C)NC3=C(C(=O)CC(C)(C)C3)C2c2ccc(OC)cc2)cc1 (stereo not given)	3.48
CC(C)(C)c1ccc(NC(=O)Nc2nnc(C3CC3)s2)cc1	–
Cc1nc2c(cnn2-c2ccccc2)c(=O)n1-c1cccc2ccccc12	3.2
CC(C)OC(=O)c1cc2ccccc2c(=O)s1	–
COC(=O)c1cc(C#N)c(SCC(=O)Nc2cc(Cl)cc(Cl)c2)nc1C(OC)OC	–
O=C(CSc1ssc(=S)c1-c1ccccc1)c1cccc([N+](=O)[O-])c1	–
CCOC(=O)N/N=C(\C)COc1ccc(-c2csnn2)cc1	–

Screening results: PubChem, Center for Chemical Genomics, University of Michigan
